Reference: PubChem BioAssay (NCATS)
Results filed as inconclusive are left out. Active and inactive are the calls of the source. Unless noted, the call rests on the fitted dose curve; in most records, active means well fitted curve in the direction sought with a large enough effect; inconclusive means small, poorly fitted or top-dose-only effect, or another doubt; inactive means no such curve, though single readings can be large; an effect the other way counts as inactive or inconclusive.

Key:
[1] = Cytometry Cell-Based qHTS for Inhibitors of the mTORC1 Signaling Pathway in MEF cells (AID 2668);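 further: Tsc2-/- p53-/- mouse embryonic fibroblasts stably re-expressing wild-type Tsc2; percent cells positive for phospho-rpS6 Ser235/236 relative to propidium iodide stain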
In short: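 Tsc2-/-, p53-/- MEFs re-expressing WT Tsc2; cpd 24 hrs, 37 degree Celsius; PFA fix, Alexa-488 p-rpS6 (Ser235/236) Ab 2 hrs RT, PI counterstain; Acumen 488nm scan; p-S6/PI ratio → % positive cells; PI count = viability.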

[2] = Validation screen for inhibitors of Lassa infection (AID 463096; calls by dose curve)
[3] = Validation screen for small molecules that induce DNA re-replication in MCF 10A normal breast cells (AID 463097); further: nearly all actives have a fitted effect of over 60% in size
In short: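 Image-based qHTS: normal breast cells are incubated with compound for 48 hr, stained with Hoechst, and scanned for total nuclear fluorescence. Compounds raising the fraction of nuclei with elevated DNA content count as re-replication inducers.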

[4] = biological target: DNA polymerase III PolC-type (Bacillus subtilis (strain 168)) (UniProt P13267); experiment: qHTS Validation Assay for the Inhibitors of DNA Replication in Gram-Positive Bacteria (AID 485295);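 further: reconstituted holoenzyme with PolC plus beta clamp SSB and primase; PicoGreen fluorescence of double-stranded DNA made on primed circular M13 template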
Chain of DNA polymerase III PolC-type (Bacillus subtilis (strain 168)) (P13267 whole entry, looked up): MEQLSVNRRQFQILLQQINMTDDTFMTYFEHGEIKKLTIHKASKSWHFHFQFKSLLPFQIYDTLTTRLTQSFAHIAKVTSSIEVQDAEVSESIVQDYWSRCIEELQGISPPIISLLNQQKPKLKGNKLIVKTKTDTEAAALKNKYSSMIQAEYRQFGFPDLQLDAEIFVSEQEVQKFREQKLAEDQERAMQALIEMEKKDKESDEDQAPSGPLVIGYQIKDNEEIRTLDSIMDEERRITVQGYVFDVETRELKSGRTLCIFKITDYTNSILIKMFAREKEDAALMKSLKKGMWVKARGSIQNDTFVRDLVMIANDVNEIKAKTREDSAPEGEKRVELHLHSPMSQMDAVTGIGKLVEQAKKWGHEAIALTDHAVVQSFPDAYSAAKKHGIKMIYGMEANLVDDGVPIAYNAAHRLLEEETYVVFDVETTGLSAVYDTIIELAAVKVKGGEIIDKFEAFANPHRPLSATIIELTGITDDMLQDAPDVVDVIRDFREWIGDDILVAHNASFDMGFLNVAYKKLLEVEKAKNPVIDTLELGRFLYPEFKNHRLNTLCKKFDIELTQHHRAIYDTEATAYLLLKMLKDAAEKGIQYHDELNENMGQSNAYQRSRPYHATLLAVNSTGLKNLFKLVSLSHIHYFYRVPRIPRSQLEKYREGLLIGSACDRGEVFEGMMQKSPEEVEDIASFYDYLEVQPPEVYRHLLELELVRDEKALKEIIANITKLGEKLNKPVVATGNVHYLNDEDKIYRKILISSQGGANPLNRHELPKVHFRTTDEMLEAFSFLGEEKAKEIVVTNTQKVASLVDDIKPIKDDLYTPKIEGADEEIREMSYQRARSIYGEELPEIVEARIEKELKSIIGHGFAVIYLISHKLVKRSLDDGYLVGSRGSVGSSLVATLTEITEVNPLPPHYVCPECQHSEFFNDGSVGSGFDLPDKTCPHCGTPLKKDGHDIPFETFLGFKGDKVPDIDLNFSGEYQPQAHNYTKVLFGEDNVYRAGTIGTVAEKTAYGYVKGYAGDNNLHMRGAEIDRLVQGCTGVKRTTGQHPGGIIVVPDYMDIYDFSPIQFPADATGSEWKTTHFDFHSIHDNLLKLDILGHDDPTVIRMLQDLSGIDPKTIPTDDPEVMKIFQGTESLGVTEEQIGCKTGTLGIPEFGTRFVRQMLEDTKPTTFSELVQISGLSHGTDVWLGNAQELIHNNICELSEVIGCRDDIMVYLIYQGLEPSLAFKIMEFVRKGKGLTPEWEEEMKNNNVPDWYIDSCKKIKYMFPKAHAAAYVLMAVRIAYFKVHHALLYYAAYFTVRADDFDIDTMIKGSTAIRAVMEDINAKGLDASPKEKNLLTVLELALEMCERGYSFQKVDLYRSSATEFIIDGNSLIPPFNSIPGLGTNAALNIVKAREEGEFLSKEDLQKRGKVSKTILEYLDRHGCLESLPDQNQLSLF
In short: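 First, compound is mixed with the reconstituted replication complex and held at room temperature. Next, circular single-stranded M13Gori with nucleotides starts synthesis. Finally, PicoGreen in EDTA halts the reaction and stains double-stranded product for fluorescence reading.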

[5] = biological target: Tumor susceptibility gene 101 protein (Homo sapiens) (UniProt Q99816); experiment: qHTS Validation Assay for Iinhibitors of HIV-1 Budding by Blocking the Interaction of PTAP/TSG101 (AID 485342; calls by dose curve)
Chain of Tumor susceptibility gene 101 protein (Homo sapiens) (Q99816 whole entry, looked up, the tested form may be a part): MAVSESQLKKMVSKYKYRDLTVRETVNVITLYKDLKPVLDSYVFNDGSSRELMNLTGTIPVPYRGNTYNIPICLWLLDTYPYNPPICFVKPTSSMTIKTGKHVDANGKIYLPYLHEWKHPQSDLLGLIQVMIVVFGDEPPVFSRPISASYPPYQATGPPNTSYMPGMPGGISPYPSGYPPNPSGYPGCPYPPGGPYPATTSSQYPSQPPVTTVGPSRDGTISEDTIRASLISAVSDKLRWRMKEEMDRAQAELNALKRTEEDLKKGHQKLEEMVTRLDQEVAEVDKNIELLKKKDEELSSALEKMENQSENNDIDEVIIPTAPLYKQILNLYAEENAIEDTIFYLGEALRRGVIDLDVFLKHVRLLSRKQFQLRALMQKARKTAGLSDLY
In short: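 Binding of a FITC-tagged PTAP-motif peptide (50 nM) to the Tsg101 binding domain (10 uM) is monitored by fluorescence polarization. Compounds are pin-delivered before peptide addition, and incubation runs 20 min at room temperature.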

[6] = qHTS Validation Assay to Find Inhibitors of Chronic Active B-Cell Receptor Signaling (AID 485345; active means well fitted curve in the direction sought with a large enough effect in the main read-out, with a control signal flat, not every such curve was filed as active)
In short: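 Read-out: ratio of filter-corrected green (IkappaBalpha fusion) to red (native) luciferase signal in doxycycline-induced TMD8 cells after 4 h at 37C. Titration spanned 46 uM–3 nM; Data were normalised to basal cells and 10 uM MG-132 wells.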

[7] = biological target: ATP-dependent 6-phosphofructokinase (Trypanosoma brucei brucei) (UniProt O15648); experiment: qHTS Validation Assay to Find Inhibitors of T. brucei phosphofructokinase (AID 485368); conditions: T. brucei PFK enzyme assay, qHTS 7-point titration; at 57.5 µM (top of the series)
Chain of ATP-dependent 6-phosphofructokinase (Trypanosoma brucei brucei) (O15648 whole entry, looked up): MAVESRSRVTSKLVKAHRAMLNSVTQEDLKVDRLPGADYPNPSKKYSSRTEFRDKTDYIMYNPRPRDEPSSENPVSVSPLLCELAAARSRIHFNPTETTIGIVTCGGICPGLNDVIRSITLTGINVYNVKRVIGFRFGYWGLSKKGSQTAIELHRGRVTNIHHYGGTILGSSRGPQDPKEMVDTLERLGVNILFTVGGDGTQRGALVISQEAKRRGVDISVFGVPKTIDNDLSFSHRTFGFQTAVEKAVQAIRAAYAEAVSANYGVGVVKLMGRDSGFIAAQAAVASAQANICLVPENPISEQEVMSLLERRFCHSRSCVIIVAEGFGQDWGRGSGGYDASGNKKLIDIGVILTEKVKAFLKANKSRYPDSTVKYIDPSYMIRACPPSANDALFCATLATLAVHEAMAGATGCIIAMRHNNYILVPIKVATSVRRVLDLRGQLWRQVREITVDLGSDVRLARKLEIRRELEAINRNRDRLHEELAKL
In short: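 Steps: substrate mix (0.5 mM F6P, 0.1 mM ATP, MgCl2, TEA pH 8.0); compound; 1.25 nM T. brucei PFK; 45 min RT; ATP depletion 10 min; ADP-to-ATP detection 10 min; luminescence read; curve fitting and classification.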

[8] = biological target: Ubiquitin carboxyl-terminal hydrolase 2 (Homo sapiens) (UniProt O75604); experiment: qHTS Validation Assay for Inhibitors of Ubiquitin-specific Protease USP2a Using CHOP2 as the Reporter (AID 463106)
Chain of Ubiquitin carboxyl-terminal hydrolase 2 (Homo sapiens) (O75604 whole entry, looked up): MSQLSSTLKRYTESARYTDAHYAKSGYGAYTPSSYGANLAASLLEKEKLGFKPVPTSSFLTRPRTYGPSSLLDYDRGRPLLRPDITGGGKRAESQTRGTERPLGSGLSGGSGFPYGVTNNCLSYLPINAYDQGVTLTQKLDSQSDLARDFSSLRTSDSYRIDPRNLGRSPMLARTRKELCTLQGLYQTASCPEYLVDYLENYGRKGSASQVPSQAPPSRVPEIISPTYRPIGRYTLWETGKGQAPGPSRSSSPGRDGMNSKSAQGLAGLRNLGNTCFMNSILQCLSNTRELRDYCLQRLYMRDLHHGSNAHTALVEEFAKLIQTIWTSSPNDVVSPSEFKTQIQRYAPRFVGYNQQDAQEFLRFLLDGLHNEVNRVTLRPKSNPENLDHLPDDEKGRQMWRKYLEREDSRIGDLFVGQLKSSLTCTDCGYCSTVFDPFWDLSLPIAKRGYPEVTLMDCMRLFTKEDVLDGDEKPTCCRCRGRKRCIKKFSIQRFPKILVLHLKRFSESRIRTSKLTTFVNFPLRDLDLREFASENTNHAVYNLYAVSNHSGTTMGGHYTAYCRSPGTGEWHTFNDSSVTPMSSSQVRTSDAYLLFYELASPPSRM
In short: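 10nM USP2 core + cpd, 30min RT; add 25nM Ub-CHOP2/25nM substrate; 60min RT; FI 485/531nm. Buffer Tris pH 8.0, CaCl2, BME, CHAPS. Norm. to NEM = 100% inhibition; time-zero read flags fluorescent artifacts.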

[9] = biological target: Beta-2 adrenergic receptor (Homo sapiens) (UniProt P07550); experiment: qHTS validation assay of beta-arrestin-biased ligands of beta2-adrenergic receptor (AID 485366)
Chain of Beta-2 adrenergic receptor (Homo sapiens) (P07550 whole entry, looked up): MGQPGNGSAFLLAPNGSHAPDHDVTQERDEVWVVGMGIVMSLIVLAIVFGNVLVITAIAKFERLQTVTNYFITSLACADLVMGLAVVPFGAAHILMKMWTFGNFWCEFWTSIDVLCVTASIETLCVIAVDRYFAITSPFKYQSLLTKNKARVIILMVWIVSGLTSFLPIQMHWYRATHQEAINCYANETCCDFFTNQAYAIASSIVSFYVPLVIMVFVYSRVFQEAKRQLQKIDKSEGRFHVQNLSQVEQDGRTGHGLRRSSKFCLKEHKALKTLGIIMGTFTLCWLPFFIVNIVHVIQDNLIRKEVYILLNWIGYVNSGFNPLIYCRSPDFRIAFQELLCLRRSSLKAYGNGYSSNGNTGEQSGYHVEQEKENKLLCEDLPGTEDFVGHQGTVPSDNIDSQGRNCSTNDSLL
In short: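 Arrestin-recruitment (Tango) reporter: ligand-bound beta2-AR recruits beta-arrestin, releasing tTA, which upregulates luciferase. Titrations of up to 46 microM incubated 18 hr at 37 degrees C before luminescent readout.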

Measured: Potency

O=C(O)Cc1cnc[nH]1
inactive: [1] | [2] | [3] | [4] | [5] | [6] | [7]

C#CCOC(=O)C1=CCCN(C)C1
inactive: [1] | [2] | [3] | [4] | [5] | [6]

CC(=O)NCCc1c[nH]c2ccccc12
inactive: [1] | [2] | [3] | [8] | [4] | [5] | [6] | [9]

NC1CC1c1ccccc1 (stereo not given)
inactive: [1] | [2] | [3] | [4] | [5] | [6] | [9] | [7]

CCCN(CCC)C1CCc2ccc(O)cc2C1 (stereo not given)
inactive: [1] | [2] | [3] | [4] | [5] | [6] | [9]

NCCc1c[nH]c2ccc(O)cc12
inactive: [1] | [2] | [3] | [4] | [5] | [6] | [7]

C[C@@H](N)Cc1cnc[nH]1
inactive: [1] | [2] | [3] | [4] | [5] | [6] | [7]

CC(Cc1ccc(O)cc1)NCC(O)c1cc(O)cc(O)c1 (stereo not given)
inactive: [1] | [2] | [3] | [4] | [5] | [6]

C[N+]1(C)C2CCC1CC(OC(=O)C(CO)c1ccccc1)C2 (stereo not given)
inactive: [1] | [2] | [3] | [4] | [5] | [6] | [7]

O=C(O)CC[N+](=O)[O-]
inactive: [1] | [2] | [3] | [4] | [5] | [6] | [7]

CC(C)NC(C)Cc1ccc(I)cc1 (stereo not given)
inactive: [1] | [2] | [3] | [4] | [5] | [6]

CS(=N)(=O)CC[C@H](N)C(=O)O (stereo not given in full)
inactive: [1] | [2] | [3] | [4] | [5] | [6] | [9] | [7]

NC(=NCCC[C@H](N)C(=O)O)N[N+](=O)[O-]
inactive: [1] | [2] | [3] | [4] | [5] | [6] | [7]

NC(N)=NOCCC(N)C(=O)O (stereo not given)
inactive: [1] | [2] | [3] | [8] | [4] | [5] | [6]

CCCN1CCO[C@@H]2c3cc(O)ccc3OC[C@H]21
inactive: [1] | [2] | [3] | [4] | [5] | [6] | [7]

O=C(Cc1ccc(Cl)c(Cl)c1)N1CCCCC1CN1CCCC1 (stereo not given)
inactive: [1] | [2] | [3] | [4] | [5] | [6] | [7]

C[C@@H]1O[C@H](C[N+](C)(C)C)C[C@H]1O
inactive: [1] | [2] | [3] | [8] | [4] | [5] | [6] | [9] | [7]

CNCCc1c[nH]c2ccc(O)cc12
inactive: [1] | [2] | [3] | [4] | [5] | [6] | [7]

NC(=O)CN1CC(O)CC1=O (stereo not given)
inactive: [1] | [2] | [3] | [4] | [5] | [6] | [9]

c1ccc2sc(C3(N4CCCCC4)CCCCC3)cc2c1
inactive: [1] | [2] | [3] | [8] | [4] | [5] | [6] | [9]

CCCCc1ccc(C(=O)O)nc1
inactive: [1] | [2] | [3] | [4] | [5] | [6] | [7]

NC(CCP(=O)(O)O)C(=O)O (stereo not given)
inactive: [1] | [2] | [3] | [4] | [5] | [6] | [7]

NC1CCc2cc(O)c(O)cc2C1 (stereo not given)
inactive: [1] | [2] | [3] | [4] | [5] | [6]

NC(CP(=O)(O)O)C(=O)O (stereo not given)
inactive: [1] | [2] | [3] | [8] | [4] | [5] | [6] | [7]

CCCN(CCC)[C@@H]1CCc2ccc(O)cc2C1
inactive: [1] | [2] | [3] | [4] | [5] | [6] | [7]

C[C@]12N[C@H](Cc3ccccc31)c1ccccc12
inactive: [1] | [2] | [3] | [4] | [5] | [6] | [9]
